Reference: PubChem BioAssay (EPA / NIEHS)
Records with an inconclusive call do not appear. Where a structure was tested more than once in an assay, its records may differ in their call. The source made the active and inactive calls. The calls were made as follows, unless noted: active = hit-call score of the fitted dose curve at least 0.9, where 1 is the maximum; inactive = score below 0.9.

Legend:
[1] = read-out: E-selectin (Homo sapiens) (UniProt P16581); assay: BSK_3C_Eselectin: BioMAP Diversity Plus: 3C Assay for Eselectin Biomarker Activity (AID 2283015); conditions: primary human endothelial cells (HUVEC); actives raise or lower the signal
Procedure, shortened: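 Endpoint derived by bidirectional fitting against DMSO vehicle; signal is ELISA-detected E-selectin from primary HUVEC at 24 h post-dosing, with parallel SRB staining (0.1% SRB, 560 nm) flagging cytotoxicity.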

[2] = read-out: Interleukin-1 alpha (IL1a), IL1A (gene 3552); assay: BSK_BE3C_IL1a: BioMAP Diversity Plus: BE3C Assay for Interleukin-1 alpha (IL1a) Biomarker Activity (AID 2283016); conditions: primary human bronchial epithelial cells; actives raise or lower the signal
Procedure, shortened: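 Human primary bronchial epithelial cells, 24 h chemical exposure; IL-1a quantified by ELISA, fitted bidirectionally against DMSO. Cytotoxicity assessed in parallel by SRB total-protein staining at the time of measurement.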

[3] = read-out: Monocyte Chemoattractant Protein-1 (MCP1), CCL2 (gene 6347); assay: BSK_3C_MCP1: BioMAP Diversity Plus: 3C Assay for Monocyte Chemoattractant Protein-1 (MCP1) Biomarker Activity (AID 2283017); conditions: primary human endothelial cells (HUVEC); actives raise or lower the signal
Procedure, shortened: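 Using human vascular primary endothelium, researchers measured MCP-1 by ELISA 24 h after treatment, with DMSO serving as negative control for bidirectional fitting.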

[4] = read-out: Monocyte Chemoattractant Protein-1 (MCP1), CCL2 (gene 6347); assay: BSK_4H_MCP1: BioMAP Diversity Plus: 4H Assay for Monocyte Chemoattractant Protein-1 (MCP1) Biomarker Activity (AID 2283018); conditions: primary human endothelial cells (HUVEC); actives raise or lower the signal
Procedure, shortened: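 Human umbilical vein endothelial cells (4H system) exposed to chemicals for 24 h in 96-well format. MCP-1 measured by ELISA; bidirectional fitting against DMSO, with SRB total-protein staining in parallel cultures for cytotoxicity.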

[5] = read-out: Human Leukocyte Antigen - DR isotype (HLADR), HLA-DRA (gene 3122); assay: BSK_3C_HLADR: BioMAP Diversity Plus: 3C Assay for Human Leukocyte Antigen - DR isotype (HLADR) Biomarker Activity (AID 2283019); conditions: primary human endothelial cells (HUVEC); actives raise or lower the signal
Procedure, shortened: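 Compound added to primary HUVEC cultures, 24 h incubation, then HLA-DR determined by ELISA; endpoint derived by bidirectional fitting relative to DMSO negative control.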

[6] = read-out: Interleukin-8 (IL8), CXCL8 (gene 3576); assay: BSK_3C_IL8: BioMAP Diversity Plus: 3C Assay for Interleukin-8 (IL8) Biomarker Activity (AID 2283020); conditions: primary human endothelial cells (HUVEC); actives raise or lower the signal
Procedure, shortened: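 Primary human umbilical vein endothelial cells were dosed for 24 h. IL-8 was quantified by ELISA and fitted bidirectionally against DMSO. Cytotoxicity was assessed in parallel cultures by SRB staining at 560 nm.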

[7] = read-out: Monokine induced gamma interferon (MIG), CXCL9 (gene 4283); assay: BSK_3C_MIG: BioMAP Diversity Plus: 3C Assay for Monokine induced gamma interferon (MIG) Biomarker Activity (AID 2283021); conditions: primary human endothelial cells (HUVEC); actives raise or lower the signal;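 as to AC50: MIG protein level measured by immunoassay in the treated endothelial cultures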
Procedure, shortened: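 HUVEC primary endothelial cultures dosed with chemical; MIG quantified by ELISA at 24 h. Data fitted bidirectionally against DMSO control, with parallel SRB total-protein staining for cytotoxicity.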

[8] = target: human Vitamin D Receptor (VDR), VDR (gene 7421) (UniProt P11473); assay: ATG_VDR_TRANS: Attagene TRANS-FACTORIAL HepG2 Assay for human Vitamin D Receptor (VDR) (AID 2283022; active = hit-call score of the fitted dose curve at least 0.9, where 1 is the maximum)
Chain of human Vitamin D Receptor (VDR), VDR (gene 7421) (P11473 whole entry, looked up): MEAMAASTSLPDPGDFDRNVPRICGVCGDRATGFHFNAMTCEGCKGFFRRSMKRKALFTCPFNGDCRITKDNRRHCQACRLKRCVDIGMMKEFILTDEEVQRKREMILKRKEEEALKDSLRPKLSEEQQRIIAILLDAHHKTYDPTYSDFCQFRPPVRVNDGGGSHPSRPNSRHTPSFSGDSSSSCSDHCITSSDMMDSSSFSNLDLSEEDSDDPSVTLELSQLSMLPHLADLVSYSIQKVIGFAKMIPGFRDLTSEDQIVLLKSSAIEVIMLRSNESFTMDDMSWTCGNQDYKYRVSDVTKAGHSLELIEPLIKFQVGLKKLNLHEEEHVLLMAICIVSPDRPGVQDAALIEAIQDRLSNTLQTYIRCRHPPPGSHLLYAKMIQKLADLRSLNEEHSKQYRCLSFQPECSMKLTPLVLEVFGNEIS
Procedure, shortened: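 Multiplexed TRANS reporter in HepG2; 24 h treatment; reporter mRNA by RT-PCR plus capillary electrophoresis; upregulation scored relative to DMSO.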

[9] = BSK_3C_SRB: Viability Assessment in the BioMAP Diversity Plus: 3C Assay (AID 2283023); conditions: primary human endothelial cells (HUVEC);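 also: fitted both ways against DMSO so a hit may be signal rise or drop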
Procedure, shortened: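 Overt cytotoxicity is gauged in parallel confluent HUVEC cultures by SRB total-protein staining at the time of biomarker measurement, 24 h after dosing. Gain or loss of signal is fitted versus DMSO.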

[10] = read-out: Matrix Metallopeptidase 1 (MMP1), MMP1 (gene 4312); assay: BSK_BE3C_MMP1: BioMAP Diversity Plus: BE3C Assay for Matrix Metallopeptidase 1 (MMP1) Biomarker Activity (AID 2283024); conditions: primary human bronchial epithelial cells; actives raise or lower the signal
Procedure, shortened: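 Human primary bronchial epithelial cells (BE3C system) dosed for 24 h; MMP-1 quantified by ELISA. Bidirectional fit against DMSO; cytotoxicity tracked in parallel cultures by SRB total-protein staining.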

[11] = BSK_3C_Vis: BioMAP Diversity Plus: 3C Assay for Morphology Visualization (AID 2283025); conditions: primary human endothelial cells (HUVEC);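 also: fitted both ways so gain or loss versus DMSO counts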;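 as to AC50: light microscopy image of cell morphology used as background control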
Procedure, shortened: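 Human umbilical vein endothelial cell morphology was inspected by light microscopy 24 h after chemical dosing; scored bidirectionally relative to DMSO.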

[12] = read-out: Pselectin, SELP (gene 6403); assay: BSK_4H_Pselectin: BioMAP Diversity Plus: 4H Assay for Pselectin Biomarker Activity (AID 2283026); conditions: primary human endothelial cells (HUVEC); actives raise or lower the signal
Procedure, shortened: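 Primary human umbilical vein endothelial cells were treated 24 h, and cell-surface P-selectin was then quantified by ELISA. Bidirectional fit versus DMSO; cytotoxicity checked in parallel cultures by SRB total-protein staining.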

[13] = BSK_4H_SRB: Viability Assessment in the BioMAP Diversity Plus: 4H Assay (AID 2283027); conditions: primary human endothelial cells (HUVEC);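 also: cells exposed to compound for 24 h before staining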;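 as to AC50: curves fitted both ways versus DMSO so AC50 may be loss or gain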
Procedure, shortened: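 Human umbilical vein endothelial cells, 24 h after chemical dosing; total protein measured by 0.1% sulforhodamine B staining after 10% TCA fixation, read at 560 nm. Bidirectional fitting against DMSO.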

[14] = BSK_BE3C_SRB: Viability Assessment in the BioMAP Diversity Plus: BE3C Assay (AID 2283028); conditions: primary human bronchial epithelial cells;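 as to AC50: fitted both ways so AC50 may mark signal gain or loss versus DMSO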
Procedure, shortened: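 SRB total-protein staining (0.1%, after TCA fixation) of chemically dosed human bronchial epithelial primary cells at 24 h; DMSO serves as the negative control for bidirectional curve fitting.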

[15] = read-out: Thrombomodulin, THBD (gene 7056); assay: BSK_3C_Thrombomodulin: BioMAP Diversity Plus: 3C Assay for Thrombomodulin Biomarker Activity (AID 2283029); conditions: primary human endothelial cells (HUVEC); actives raise or lower the signal
Procedure, shortened: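 Human umbilical vein endothelial cells were exposed to chemicals for 24 h; cell-surface thrombomodulin quantified by ELISA, with bidirectional fitting against DMSO baseline.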

[16] = read-out: Urokinase-type plasminogen activator receptor (uPAR), PLAUR (gene 5329); assay: BSK_4H_uPAR: BioMAP Diversity Plus: 4H Assay for Urokinase-type plasminogen activator receptor (uPAR) Biomarker Activity (AID 2283030); conditions: primary human endothelial cells (HUVEC); actives raise or lower the signal
Procedure, shortened: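 Endpoint derived via bidirectional curve fitting against DMSO baseline; readout was ELISA detection of uPAR on umbilical vein endothelial cells at 24 h post-treatment, with SRB-stained parallel cultures assessing cytotoxicity.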

[17] = read-out: Vascular endothelial growth factor receptor 2 (Homo sapiens) (UniProt P35968); assay: BSK_4H_VEGFRII: BioMAP Diversity Plus: 4H Assay for Vascular endothelial growth factor receptor 2 (VEGFR2) Biomarker Activity (AID 2283031); conditions: primary human endothelial cells (HUVEC); actives raise or lower the signal;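 as to AC50: cell-surface VEGFR2 protein level quantified by ELISA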
Procedure, shortened: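 In this multiplexed HUVEC system, biomarker ELISA was performed after 24 h chemical exposure. Parallel SRB staining (TCA fixation, 560 nm) tracked cytotoxicity; DMSO served as baseline.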

[18] = read-out: Human Leukocyte Antigen - DR isotype (HLADR), HLA-DRA (gene 3122); assay: BSK_BE3C_HLADR: BioMAP Diversity Plus: BE3C Assay for Human Leukocyte Antigen - DR isotype (HLADR) Biomarker Activity (AID 2283032); conditions: primary human bronchial epithelial cells; actives raise or lower the signal
Procedure, shortened: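 Human primary bronchial epithelial cells (BE3C system) exposed to compound for 24 hours; cell-surface HLA-DR measured by ELISA, fitted bidirectionally relative to DMSO. Total protein by SRB in parallel cultures tracked cytotoxicity.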

[19] = read-out: Vascular cell adhesion molecule 1 (VCAM1), VCAM1 (gene 7412); assay: BSK_4H_VCAM1: BioMAP Diversity Plus: 4H Assay for Vascular cell adhesion molecule 1 (VCAM1) Biomarker Activity (AID 2283033); conditions: primary human endothelial cells (HUVEC); actives raise or lower the signal
Procedure, shortened: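 Primary human umbilical vein endothelial cells, 4H stimulation system, treated for 24 h; cell-surface VCAM-1 quantified by ELISA. Bidirectional fitting against DMSO; cytotoxicity tracked by SRB total-protein staining in parallel cultures.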

[20] = read-out: Interferon-gamma inducible Protein 10 (IP10), CXCL10 (gene 3627); assay: BSK_BE3C_IP10: BioMAP Diversity Plus: BE3C Assay for Interferon-gamma inducible Protein 10 (IP10) Biomarker Activity (AID 2283034); conditions: primary human bronchial epithelial cells; actives raise or lower the signal
Procedure, shortened: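 Primary human bronchial epithelial cells, with IP-10 measured by ELISA 24 hours after chemical dosing. Bidirectional fit against DMSO; cytotoxicity checked by SRB total protein staining in parallel cultures.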

Measured: AC50

Chain of E-selectin (Homo sapiens) (P16581 whole entry, looked up): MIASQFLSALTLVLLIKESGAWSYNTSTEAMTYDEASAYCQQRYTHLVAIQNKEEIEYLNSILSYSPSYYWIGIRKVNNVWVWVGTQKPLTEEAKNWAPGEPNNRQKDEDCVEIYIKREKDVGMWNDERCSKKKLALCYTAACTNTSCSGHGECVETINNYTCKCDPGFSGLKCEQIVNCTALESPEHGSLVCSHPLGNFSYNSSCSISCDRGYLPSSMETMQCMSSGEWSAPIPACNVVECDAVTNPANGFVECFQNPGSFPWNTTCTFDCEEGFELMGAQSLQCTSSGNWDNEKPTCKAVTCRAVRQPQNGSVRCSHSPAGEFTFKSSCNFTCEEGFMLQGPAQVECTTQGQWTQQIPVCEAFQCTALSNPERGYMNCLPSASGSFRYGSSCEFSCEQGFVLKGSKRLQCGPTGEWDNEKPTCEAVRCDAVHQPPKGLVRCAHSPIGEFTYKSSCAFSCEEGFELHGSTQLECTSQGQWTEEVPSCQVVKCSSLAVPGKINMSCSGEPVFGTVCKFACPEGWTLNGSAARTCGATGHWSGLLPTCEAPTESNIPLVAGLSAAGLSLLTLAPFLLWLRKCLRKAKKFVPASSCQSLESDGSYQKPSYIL

CC(C)(OO)c1ccccc1
inactive: all assays above

COc1cc(-c2ccc(N)c(OC)c2)ccc1N
active: [2] 5.28 µM | [3] 30 µM | [5] 25.5 µM | [10] 4.7 µM
inactive: [1] | [2] | [3] | [4] | [5] | [7] | [8] | [9] | [10] | [11] | [12] | [13] | [14] | [15] | [16] | [17] | [18] | [19] | [20]

ClC1=C(Cl)[C@]2(Cl)[C@H]3[C@H]([C@H]4C=C[C@H]3C4)[C@@]1(Cl)C2(Cl)Cl
active: [3] 3.97 µM | [4] 0.748 µM | [5] 8.54 µM | [11] 13.6 µM | [12] 7.17 µM | [17] 2.01 µM | [18] 13.1 µM | [19] 7.9 µM
not listed: [9] | [20]
inactive: all other assays above

COc1cc(OC)nc(NC(=O)NS(=O)(=O)c2ncccc2C(=O)N(C)C)n1
not listed: [8]
inactive: all other assays above

CCc1ccccc1C
inactive: [8]

COC[C@H](C)N(C(=O)CCl)c1c(C)csc1C
not listed: [6] | [8] | [9]
inactive: all other assays above

O=Cc1cccc(Oc2ccccc2)c1
not listed: [6] | [9]
inactive: all other assays above

O=C(O)C(F)(F)C(F)(F)C(F)(F)C(F)(F)C(F)(F)C(F)(F)F
inactive: [1] | [2] | [3] | [4] | [5] | [7] | [8] | [10] | [11] | [12] | [13] | [14] | [15] | [16] | [17] | [18] | [19] | [20]
active: [10] 13.6 µM

COc1cc2c(cc1OC)[C@@]13CCN4CC5=CCO[C@H]6CC(=O)N2[C@H]1[C@H]6[C@H]5C[C@H]43
inactive: [8]

c1cc[c]([Hg][c]2ccccc2)cc1
inactive: [8]

COC(=O)c1sccc1S(=O)(=O)NC(=O)Nc1nc(C)nc(OC)n1
not listed: [6] | [8] | [9]
inactive: all other assays above

C[C@]12CCC(=O)C[C@@H]1CC[C@@H]1[C@@H]2CC[C@]2(C)[C@@H](O)CC[C@@H]12
active: [1] 18 µM | [3] 26.9 µM | [5] 27.8 µM
not listed: [6] | [9]
inactive: all other assays above

O=C/C=C/c1ccccc1
inactive: [8]

NC(=S)Nc1ccccc1
not listed: [6] | [9]
inactive: all other assays above

CC(C)(c1ccccc1)c1ccc(O)c(C(C)(C)c2ccccc2)c1
active: [1] 10.6 µM | [2] 28.5 µM | [3] 10.8 µM | [4] 7.28 µM | [5] 7.99 µM | [7] 10.5 µM | [10] 32.3 µM | [11] 5.31 µM | [12] 6.57 µM | [13] 8.09 µM | [14] 25.6 µM | [16] 9.78 µM | [17] 7.22 µM | [18] 13.6 µM | [19] 8.48 µM | [20] 12 µM
inactive: [8] | [15]

C[C@@H]1C[C@@H]([C@H](O)CC2CC(=O)NC(=O)C2)C(=O)[C@@H](C)C1
active: [1] 2.4 µM | [2] 10.7 µM | [3] 8.41 µM | [4] 4.06 µM | [5] 3.85 µM | [7] 20.1 µM | [10] 2.51 µM | [11] 9.24 µM | [12] 3.9 µM | [13] 7.08 µM | [16] 4.3 µM | [17] 8.73 µM | [18] 4.95 µM | [19] 17.7 µM | [20] 8.61 µM
inactive: [14] | [15]

CCCCP(CCCC)CCCC
inactive: [8]
